# Reference: PubChem BioAssay AID431 (Sanford-Burnham Center for Chemical Genomics, 2006)
# The whole screen tested about 63,000 compounds, of which about 1,100 (1.7%) were called active.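 Rule for the calls: active = compounds whose percent cytotoxicity in the single-dose primary screen, scaled between solvent and toxic-drug controls, exceeds 50; inactive = the rest.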 This excerpt belongs to a sample that is enriched for actives. Results with a measured potency or affinity are listed apart.
# Experiment: cytotoxicity in KRAS-transformed pancreatic duct cells, primary screen, cell-based, fluorescence, HTS (AID 431);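 note: 0% = DMSO solvent wells and 100% = doxorubicin-treated wells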
# Details: HPDE-C7K KRASV12 cells, Alamar Blue viability, 48 h; at 10 µM; hits give high values
row,SMILES,cytotoxicity
1,COc1cc(NC(=O)c2ccccc2)c(OC)cc1NC(C)=O,-2.1% (inactive)
2,CC(C)(C)NC(=O)Cn1c(SCC(=O)N2CCCCCC2)nc2ccccc21,-0.2% (inactive)
3,Cc1ccc(/C=c2/sc3nnc(-c4ccccc4Cl)n3c2=O)o1,50.1% (active)
4,O=C(Oc1ccc2c(c1)OCO2)c1cc2c(s1)CCC2,66.1% (active)
5,CCn1c(=O)c(C(=O)Nc2cccnc2)c(O)c2ccccc21,11.7% (inactive)
6,COc1ccc2[nH]c(C(=O)O)c(CCC(=O)O)c2c1,1.5% (inactive)
7,O=C(O)CCS(=O)(=O)Cc1ccccc1F,1.1% (inactive)
8,COCCN(CCOC)S(=O)(=O)c1ccc(C(=O)Nc2nnc(C)o2)cc1,-7.3% (inactive)
9,COc1cc(C2Nc3cc(Cl)c(S(N)(=O)=O)cc3S(=O)(=O)N2)cc(OC)c1OC (configuration not stated),-17.3% (inactive)
10,N#CC1=C2SCN(Cc3ccccc3)CN2C(=O)CC1c1cccs1 (configuration not stated),-0.4% (inactive)
11,O=C(NC1=NCCS1)c1ccc2c(c1)C(=O)N(Cc1ccco1)C2=O,-7.1% (inactive)
12,O=C(COC(=O)c1ccc2c(c1)OCO2)NCc1ccc(Cl)cc1,8.3% (inactive)
13,C=CCn1c(=O)c(C#N)cc2c(=O)n3ccccc3nc21,4.5% (inactive)
14,O=C1c2ccccc2C(=O)N1CCN1CCOCC1,-1.3% (inactive)
15,CCCCNS(=O)(=O)c1ccc2nc(SCC(=O)c3ccc(C#N)cc3)[nH]c2c1,10.9% (inactive)
16,C/C=C/Cn1c(SCc2ccccc2)nc2c1c(=O)[nH]c(=O)n2C,1.2% (inactive)
17,COc1cccc(-c2nnc(NC(=O)c3ccccc3Br)o2)c1,24.6% (inactive)
18,c1coc(CNc2nc(N3CCCCC3)nc3ccccc23)c1,38.2% (inactive)
19,Cc1ccc(-c2cc(-c3ccccc3Cl)[nH]n2)c(O)c1,59.5% (active)
20,O=C(CCC1CCCC1)Nc1ccon1,-5.5% (inactive)
21,O=S(=O)(Nc1ccc2c(c1)nc1n2CCN(Cc2ccccc2)C1)c1ccc(Cl)cc1,51.1% (active)
22,N#Cc1c(-c2ccco2)nc(SCc2ccc(F)cc2)[nH]c1=O,68.9% (active)
23,O=C(CSc1nnnn1-c1ccc2c(c1)CCC2)NCc1cccs1,13.2% (inactive)
24,CCC1S/C(=C(\C#N)C(=O)NCc2ccco2)N(c2ccc(F)cc2)C1=O (configuration not stated),-16.6% (inactive)
25,CCOc1ccccc1NC(=O)CN(c1ccc(C)cc1)S(=O)(=O)c1c(C)noc1C,-7.2% (inactive)

row,SMILES,cytotoxicity
1,Cc1nnc(SCCn2c(N3CCN(C)CC3)nc3c2c(=O)[nH]c(=O)n3C)s1,-9.9% (inactive)
2,COc1ccc(OC)c(NC(=O)CSc2nnc(Cn3c(=O)sc4ccccc43)n2C)c1,4.6% (inactive)
3,O=C(CN(Cc1ccccc1F)S(=O)(=O)c1ccc(Cl)cc1)NCCCO,-0.2% (inactive)
4,COc1ccc(-c2nnn(CC(=O)N(C3CCCCC3)C(C)C(=O)NC3CCCC3)n2)cc1OC (configuration not stated),-4.4% (inactive)
5,Cc1cc(Cl)ccc1OCCCC(N)=O,-7% (inactive)
6,O=C(NCc1ccoc1)c1ccc(NC(=O)c2ccccc2Cl)cc1,-12.8% (inactive)
7,COc1ccc(OC)c(-n2c(O)cnc2Nc2nc(C)cc(C)n2)c1,-6.2% (inactive)
8,CCOc1ccc(C2C=C(c3ccc(C)cc3)Nc3nnnn32)cc1 (configuration not stated),-11% (inactive)
9,Cn1c(NC(=O)c2cccnc2)nc2ccccc21,0.4% (inactive)
10,Cc1nc2cc(-c3cccc(F)c3)nn2c(C)c1CCC(=O)N1CCN(c2ccccn2)CC1,-4.7% (inactive)
11,Cc1nc(Nc2nc(-c3ccccc3)cc(=O)[nH]2)nc2ccccc12,68.2% (active)
12,Cc1ccc(C(C)C)c(OCc2nnc3n2CCCCC3)c1,-8.3% (inactive)
13,Cc1ccccc1OCC(O)Cn1c(N2CCN(c3ccccc3)CC2)nc2c1c(=O)[nH]c(=O)n2C (configuration not stated),78.8% (active)
14,CCCCCCOC(=O)C(C#N)c1nc2ccccc2nc1N1CCCCC1 (configuration not stated),-16.1% (inactive)
15,Cn1c(=O)[nH]c(=O)c2c1nc(CN1CCN(c3cccc(Cl)c3)CC1)n2CCCc1ccccc1,6% (inactive)
16,O=C1CNC(=O)/C1=C\N1CCCCC1,-3.5% (inactive)
17,Cc1ccccc1OCCCC(=O)Nc1ccc(N2CCOCC2)cc1,1.2% (inactive)
18,COc1cc(Cl)c(C)cc1NC(=O)CSc1nnc(-c2ccccn2)n1Cc1ccco1,-4.6% (inactive)
19,Cc1nc2nc(Cc3ccccc3)nn2c(C)c1Cl,0.4% (inactive)
20,CC(C)CCNC(=O)CN(C(=O)CCC(=O)Nc1ccccn1)c1ccc2c(c1)OCO2,-9.3% (inactive)
21,COc1ccc2c(c1)N1CCN=C1N2C,-12% (inactive)
22,Cc1cc(NC(=O)C2CC(c3cccc(Br)c3)=NO2)no1 (configuration not stated),-11% (inactive)
23,Clc1ccc(Cc2noc(Cc3ccccc3)n2)cc1Cl,-5% (inactive)
24,C=CCn1cnc2c(c1=O)c1nc3ccccc3nc1n2/N=C/c1cccc(OC)c1OC,59.6% (active)
25,Cc1noc(C)c1COC(=O)CCCOc1ccc(Cl)cc1Cl,5.6% (inactive)

row,SMILES,cytotoxicity
1,O=C1CSC(c2ccco2)N1 (configuration not stated),-1.3% (inactive)
2,Cc1ccc(C2CC(=O)NC(SCC(=O)OCc3ccccc3)=C2C#N)o1 (configuration not stated),55.7% (active)
3,COc1cc(NC(=O)NCc2ccncc2)cc(OC)c1OC,-5.3% (inactive)
4,COc1cc(OC)cc(-c2nnc(Nc3nc4c(F)cccc4s3)o2)c1,5.5% (inactive)
5,COc1ccc(-c2nnc(NC(=O)c3ccc(S(=O)(=O)N4COCC4(C)C)cc3)o2)cc1,14.3% (inactive)
6,COc1ccc(-n2nnnc2-c2cccc(OC)c2)cc1,60.7% (active)
7,Nc1nncn1C(=O)CCc1ccccc1,4% (inactive)
8,CSc1nsc(SC)c1NC(=O)OCCc1ccccn1,-3.5% (inactive)
9,CC(C)C(c1nnnn1C1CCCC1)N1CCc2ccccc21 (configuration not stated),-8.4% (inactive)
10,CCc1ccccc1N(C(=O)c1cccs1)C1C=CS(=O)(=O)C1 (configuration not stated),-8.1% (inactive)
11,C=CCNc1nc(NCc2ccccc2)c(C#N)c2c1CN(C)CC2,19.2% (inactive)
12,c1ccc(-c2nnc(-c3ccccn3)nn2)nc1,8.9% (inactive)
13,O=C(NC1CCN(C(=O)N2c3ccccc3Sc3ccccc32)CC1)c1ccco1,-3.7% (inactive)
14,C=CCc1ccc(OCC(O)CN2CCCCC2C)c(OC)c1 (configuration not stated),22.6% (inactive)
15,O=C(CSc1ncnc2ccccc12)N1CCCC1,-10.1% (inactive)
16,CCn1c(SCC(=O)Nc2ccc(C(=O)OC)cc2)nnc1-c1cccs1,-8.2% (inactive)
17,CC(C)Cn1c(N)c(C(=O)NCCN2CCOCC2)c2nc3ccccc3nc21,-5.3% (inactive)
18,CCc1cc2c(N3CCN(c4nnc(CC)s4)CC3)ncnc2s1,19.4% (inactive)
19,Cc1nn(-c2ccccc2)c(OC(=O)c2cccs2)c1S(=O)(=O)c1ccccc1,1.2% (inactive)
20,CCCn1nnc(NC(=O)COc2ccccc2Cl)n1,8.6% (inactive)
21,CCCCn1c(SCC(=O)Nc2nc(C)cs2)nnc1-c1cccnc1,2.9% (inactive)
22,CN(C)c1ccc(-c2nn3c(-c4ccc(Cl)cc4Cl)nnc3s2)cc1,50.5% (active)
23,Cc1nc(SCC(=O)CC(=O)OC(C)C)c(C#N)c(C)c1C,-4.4% (inactive)
24,CCCCOc1ccc(-c2c(C#N)c(N)nc(SCC(N)=O)c2C#N)cc1,105% (active)
25,Cc1ccc(S(=O)(=O)c2c(N)n(/N=C/c3ccco3)c3nc4ccccc4nc23)cc1C,8.5% (inactive)

row,SMILES,cytotoxicity
1,CS(=O)(=O)N1CCc2cc(-c3csc(NC(=O)Cc4cccs4)n3)ccc21,2.8% (inactive)
2,Cc1nc2c(c(=O)n1CCC1=CCCCC1)c1nc3ccccc3nc1n2/N=C/c1ccco1,63.1% (active)
3,COc1cc(NC(=O)C2C3C=CC(C3)C2C(=O)O)c(OC)cc1Cl (configuration not stated),2.1% (inactive)
4,CC(Oc1ccc(Cl)cc1Cl)c1nc(-c2ccccn2)no1 (configuration not stated),23.6% (inactive)
5,COC(=O)c1cccc(NC(=O)CSc2nnc(COc3cccc(C)c3)n2C)c1,-15.1% (inactive)
6,CC(C)Oc1cccc(C(=O)Nc2ccccc2N2CCOCC2)c1,-2.7% (inactive)
7,COn1cnnc1-c1ccccc1,-14.1% (inactive)
8,Cc1ccc2c(c1)cc(CN(CCc1ccccc1)C(=O)N1CCOCC1)c1nnnn12,-24.7% (inactive)
9,O=C(CN(C(=O)Cn1nnc(-c2cccs2)n1)c1cnc2ccccc2c1)NCC1CCCO1 (configuration not stated),-3.6% (inactive)
10,Cc1cccc2cc(C#N)c(SCCN3CCCCC3)nc12,57.1% (active)
11,COc1ccc(-c2cn3cccnc3n2)cc1NC(=O)c1ccc(Br)o1,8.3% (inactive)
12,COc1ccc(C2C(C(=O)NCC3CCCO3)CCC(=O)N2c2ccc3c(c2)OCO3)cc1 (configuration not stated),-18.6% (inactive)
13,CCCCc1n[nH]c2c1C(=O)CC(C)(C)C2,1.2% (inactive)
14,COc1ccc(NS(=O)(=O)c2ccc3oc4ccccc4c3c2)cn1,35.2% (inactive)
15,CCOc1ccc(NC(=O)Cn2nnc(-c3ccccc3NC(=O)CC)n2)cc1,5.1% (inactive)
16,CC(C)CC(NC(=O)C1CCC(C)CC1)C(=O)Nc1ccccn1 (configuration not stated),-19.7% (inactive)
17,C=COC(=O)CSc1nc(-c2cccs2)ccc1C#N,40.6% (inactive)
18,O=C(NCc1ccccn1)C1CCCN(S(=O)(=O)c2ccc(Br)cc2)C1 (configuration not stated),-8.1% (inactive)
19,CC1(C)CC(=O)C(C=Nc2ccc3[nH]ncc3c2)=C(O)C1,14.8% (inactive)
20,COc1ccccc1NC(=O)c1cc2n(n1)C(C(F)(F)F)CC(c1ccc3c(c1)OCO3)N2 (configuration not stated),41.8% (inactive)
21,O=C(Nc1ccc(F)cc1)N1CCN(C/C=C/c2ccccc2)CC1,25.8% (inactive)
22,Cc1c(NC(=O)COC(=O)C2CC3C=CC2C3)c(=O)n(-c2ccccc2)n1C (configuration not stated),-2.3% (inactive)
